In PubChem BioAssay (EPA / NIEHS):
The source made the active and inactive calls. Rule for the calls: active = hit-call score of the fitted dose curve at least 0.9, where 1 is the maximum; inactive = score below 0.9.

Assay: CCTE_Shafer_MEA_acute_burst_number: CCTE's Neural Acute Assay for Single-Electrode Bursts, Shafer Lab (AID 2284013)
Experimental: CCTE_Shafer_MEA_acute assay is conducted using Axion Biosystems 48 well microelectrode array (MEA) plates and Maestro recording system. Each well of the MEA plate contains a grid of 16 microelectrodes embedded in the culture surface. Electrically active cells, such as neurons, can be cultured over the electrodes, and electrical activity in these cells can be recorded extracellularly. The spontaneous firing of neurons is captured from each electrode on a microsecond timescale providing both temporally and spatially precise data. […] The CCTE_Shafer_MEA_acute assay uses primary cultures of rat cortical neurons. As these cultures mature over time, neural networks develop functional activity and form cohesive networks in which electrical activity can be highly coordinated. Baseline 40-minute recordings are made on days post-plating 13 or 15, followed by a secondary 40-minute recording after chemical exposure.CCTE_Shafer_MEA_acute_burst_number is a component of the CCTE_Shafer_MEA_acute assay. It measures the total number of single-electrode bursts (temporally-clustered groups of action potential firing) during a recording in a microelectrode array (MEA) using Axion Biosystems Maestro 768 channel amplifier with the AxIS adaptive spike detector. The recordings before and after chemical treatment are used to calculate a percent change in the burst number in each well.Data from the assay component CCTE_Shafer_MEA_acute_burst_number was analyzed into 1 assay endpoint. This assay endpoint, CCTE_Shafer_MEA_acute_burst_number, was analyzed in the negative analysis fitting direction relative to DMSO as the negative control and baseline of activity. Using a type of functional reporter, gain or loss-of-signal activity can be used to understand electrical activity.
Spontaneous activity in the cortical cultures was recorded using an Axion Biosystems Maestro 768 channel amplifier and Axion Integrated Studios (AxIS) v1.8 (or later) software. The amplifier recorded from all channels simultaneously (gain = 1200 x; sampling rate = 12.5 kHz/channel): raw signals were filtered with a Butterworth band-pass filter (300-5000 Hz), which filters out slower local field potentials leaving only fast potentials, i.e., "spikes", arising from extracellular currents associated with action potentials (Pine 2006; Wheeler and Nam 2011). On-line spike detection of filtered signals was conducted with the AxIS adaptive spike detector, using a threshold of 8x the root mean squared (rms) noise on each channel. Any electrodes with rms noise levels greater than 5 uV were grounded (e.g., no data were recorded). Once grounded, an electrode was grounded for the duration of the experiment. All recordings were conducted at 37 C. Wells were deemed usable if on the day of the exposure >/= 10 electrodes were active (defined as >/= 5 spikes/min). On DIV 13 or 15, a minimum of three wells from one cortical culture preparation were treated with each compound (0.03-40 uM). Prior to recording baseline activity, each mwMEA plate was placed in the Maestro at 37 C and allowed to sit for 20 min while firing rates stabilized. Baseline activity (40 min) was recorded before the addition of each compound. An additional 40 min of spontaneous activity was recorded in the presence of each compound. Changes in network parameters relative to baseline were assessed following compound treatment.

Structure (SMILES)	outcome	AC50
CC(c1ccc(O)cc1)(c1ccc(O)cc1)c1ccc(O)cc1	inactive	–
COS(=O)(=O)OC	inactive	–
CN(C)CCO	inactive	–
C=CC(N)=O	inactive	–
CO/C=C(/C(=O)OC)c1ccccc1COc1cccc(C(F)(F)F)n1	–	239 nM (active)
O=C(NC(=O)c1c(F)cccc1F)Nc1cc(Cl)c(OC(F)(F)C(F)F)c(Cl)c1	inactive	–
ClC(Cl)=C(c1ccc(Cl)cc1)c1ccc(Cl)cc1	inactive	–
COc1ccc(O)c(C(C)(C)C)c1	inactive	–
CCSC(=O)N(CC)C1CCCCC1	inactive	–
ClC1=C(Cl)[C@]2(Cl)[C@@H]3[C@H]4C[C@H]([C@@H]5O[C@H]45)[C@@H]3[C@@]1(Cl)C2(Cl)Cl	inactive	–
Nc1ccc(-c2ccc(N)cc2)cc1	inactive	–
O=C(O)C(F)(F)C(F)(F)C(F)(F)C(F)(F)C(F)(F)F	inactive	–
Oc1ccc(C(c2ccc(O)cc2)(C(F)(F)F)C(F)(F)F)cc1	inactive	–
CCCN(CCC)N=O	inactive	–
ClC1=C(Cl)[C@]2(Cl)[C@@H]3[C@@H](Cl)[C@H]4O[C@H]4[C@@H]3C1(Cl)C2(Cl)Cl	–	54 nM (active)
O=C(N[C@H]1CN2CCC1CC2)c1cc2ccoc2cn1	inactive	–
CCCCCCCCCc1ccc(O)cc1	inactive	–
CCC(C)(c1ccc(O)cc1)c1ccc(O)cc1	inactive	–
c1ccc(-c2ccccc2)cc1	inactive	–
Clc1ccc(C(Cl)(Cl)Cl)cc1	inactive	–
CCC(C)c1cc([N+](=O)[O-])cc([N+](=O)[O-])c1O (stereo unspecified)	inactive	–
CC#Cc1cc(C)nc(Nc2ccccc2)n1	–	2850 nM (active)
CCC(C)(CC)c1cc(NC(=O)c2c(OC)cccc2OC)on1	inactive	–
ClC1=C(Cl)[C@]2(Cl)[C@@H]3[C@@H]4C[C@@H]([C@H]5O[C@@H]45)[C@@H]3[C@@]1(Cl)C2(Cl)Cl	–	508 nM (active)
CCCCCCCCCC[N+](C)(C)CCCCCCCCCC	inactive	–
CC(C)C(=O)OCC(C)(C)C(OC(=O)C(C)C)C(C)C (stereo unspecified)	inactive	–
